The list is not random: actives were taken first. Their share in the collection is about 3.1%.
BRCA1 expr up = BRCA1 expression activation. MCF7-BRCA1-FFLuc reporter, luminescence, 48 h; response scale: scaled: vehicle 0%, 10 µM genistein 100%. Potency, µM (series often up to 46.1 µM), actives largely listed as activators. 380,000 compounds, 1.1% hits. AID 624202; further: nearly all actives have a fitted effect of over 80% in size
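MCF7-BRCA1-FFLuc, 2000 cells/well; 2 h attach, 37 °C/5% CO2; compound 48 h; luciferase substrate 15 min; luminescence end-point. Norm. to genistein 10 microM max activation and DMSO; concentration-response curves fitted.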
ELG1 repair inh = blocks ELG1-dependent DNA repair in HEK293T cells. HEK293T ELG1-luciferase reporter, luminescence, 16 h; DNA damage induced by 5-fluorouridine. Potency, µM (highest dose often 46.1 µM), usual class: inhibitors. 330,000 compounds, 2.3% hits; further: nearly all actives have a fitted effect of over 55% in size
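In this reporter screen, reduction of luminescence relative to DMSO vehicle indicated activity. Compounds and 5-fluorouridine were added together to 2,000 cells per well, incubated for 16 hr at 37 °C, then developed with ONE-Glo.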
IL-2 act = activates IL-2 in a cell-based reporter assay; 360,000 compounds, 0.065% hits; IL-2 activation reporter assay, cell-based qHTS; stimulated with anti-CD3/CD4/CD28 beads; in transgenic mouse T cells; activation, % (series mostly up to about 46 µM); in the data active means activation above about 50%; inconclusive means mostly about 30% to 49%
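First, unstimulated transgenic mouse T cells were exposed to compound for 60 min. Next, anti-CD3/anti-CD4-coated beads with anti-CD28 were added. Finally, after 18 h at 37 degrees C, EGFP and DsRed were imaged.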
Nrf2 ARE act = activators of Nrf2 (ARE) signaling | AREc32 ARE-luciferase reporter (MCF7-derived line), luminescence, 24 h | Potency, µM (series often up to 46.1 µM), most hits filed as activators | 410,000 compounds, 0.31% hits; further: nearly all actives have a fitted effect of over 65% in size
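Cells of the AREc32 ARE-luciferase line are plated in OPTI-MEM containing 5% FBS and left overnight at 37 deg C. Compounds are pinned in, incubation continues 24 hr, and firefly luciferase signal is then measured.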
Each line names hits and unclear results; the compound was inactive in the other large screens. Unless noted, the call rests on the fitted dose curve; in most records, active means well fitted curve in the direction sought with a large enough effect; inconclusive means small, poorly fitted or top-dose-only effect, or another doubt; inactive means no such curve, though single readings can be large; an effect the other way counts as inactive or inconclusive.

CC(=O)n1cc(N(C(=O)CCl)c2ccc([N+](=O)[O-])cc2)c2ccccc21	ELG1 repair inh 23µM
CC1CCN(S(=O)(=O)c2ccc3c(c2)c(=O)c(C(=O)NCc2ccco2)cn3C)CC1	ELG1 repair inh 18µM
Cc1nnc(NC(=O)c2ccc(S(=O)(=O)N(C)c3ccccc3)cc2)s1	none
Cc1sc2ncnc(Sc3nnnn3-c3ccccc3)c2c1C	ELG1 repair inh inconclusive, Nrf2 ARE act 8.91µM
CC1Cc2ccccc2N1C(=O)COc1ccc2c(c1)OCO2 (centres undefined)	BRCA1 expr up 3.16µM, ELG1 repair inh inconclusive
CCc1ccccc1N1CC(c2nnc(NC(=O)c3ccco3)s2)CC1=O (centres undefined)	none (no result: BRCA1 expr up, ELG1 repair inh, IL-2 act)
N#Cc1ccc(C(=O)Nc2ccccc2-c2nc3ccccc3s2)c(F)c1	none (no result: ELG1 repair inh, IL-2 act)
O=C(O)C/C(=C\c1cc(Br)cs1)c1nc2ccccc2o1	none
COc1ccc2cc(C(=O)NCCc3ccccc3)[nH]c2c1	BRCA1 expr up 4.47µM, ELG1 repair inh inconclusive
COc1ccc(C(=O)COC(=O)CN2CC(=O)Oc3ccccc32)cc1Br	Nrf2 ARE act 14µM
COc1ccc(N(C(=O)CCl)C(C(=O)NCCc2ccccc2)c2cccs2)cc1Cl (centres undefined)	ELG1 repair inh inconclusive, Nrf2 ARE act inconclusive
COc1ccccc1CNC(=O)Cc1ccc(OC)c(OC)c1	none
Cn1c(=O)n(C)c2cc(/C=C3/SC(=O)N(CC(=O)N4CCOCC4)C3=O)ccc21	ELG1 repair inh inconclusive
N#Cc1c(N2CCN(C(=O)c3ccco3)CC2)nc(-c2ccccc2)c2c1CCCC2	ELG1 repair inh 26µM
Cc1ccc(NC(=O)c2ccc(F)c(S(=O)(=O)NCCc3ccccc3)c2)cc1F	none (no result: BRCA1 expr up, ELG1 repair inh, IL-2 act)
CCc1ccc2oc(-c3ccc(C)c(NC(=O)c4ccc(C#N)cc4F)c3)nc2c1	none (no result: ELG1 repair inh, IL-2 act)
CCn1cc(C(=O)NCC2CCCO2)c(=O)c2cc(S(=O)(=O)N(C)C)ccc21 (centres undefined)	none
C/C(=N\Nc1cc(N2CCOCC2)nc(C)n1)c1cccc([N+](=O)[O-])c1	ELG1 repair inh 15µM
O=C(c1ccccc1)N1CCC(=O)N1c1ccccc1	none
Clc1ccc(CN=C2Nc3ccccc3CS2)cc1	BRCA1 expr up 8.9µM, ELG1 repair inh inconclusive
COc1ccc(CCNC(=O)CSc2nnc(-c3ccc(C)cc3)c(-c3ccc(C)cc3)n2)cc1OC	none (no result: BRCA1 expr up, ELG1 repair inh, IL-2 act)
CCN(CC)C(=O)[C@H]1CC(CC(=O)NCCN2CCOCC2)C(=O)N2CCc3c([nH]c4ccc(OC)cc34)[C@]12C (some centres undefined)	ELG1 repair inh inconclusive
Cc1nc(S(=O)(=O)N2CCOCC2)c(C#N)c(C)c1Cl	Nrf2 ARE act inconclusive
CC(C)c1ccccc1-n1c(SCc2cc(=O)oc3ccc4ccccc4c23)nnc1-c1cccnc1	ELG1 repair inh 23µM
N/C(=N\OC(=O)c1ccc(Br)cc1)c1ccncc1	BRCA1 expr up 3.98µM, ELG1 repair inh inconclusive
C=Cc1ccc(CN2C(=O)N(c3ccc(CC)cc3)S(=O)(=O)c3ccccc32)cc1	none (no result: ELG1 repair inh, IL-2 act)
Cc1ccc(C)c(NC(=O)COC(=O)c2cccc3c2C(=O)c2ccccc2C3=O)c1	ELG1 repair inh 23µM
CCN(CC)C(=O)c1sc(NC(=O)c2ccncc2)c(C(=O)OC)c1C	none
Cc1nc2cccnc2n1C1CCN(S(C)(=O)=O)CC1	none (no result: BRCA1 expr up, ELG1 repair inh, IL-2 act)
Cc1cccc(C(=O)Nc2nnc(-c3cccnc3)o2)c1	none
O=c1[nH]cc(CCCc2ccccc2)c(=O)[nH]1	none (no result: ELG1 repair inh)
CC(=O)Nc1ccc(Nc2nc(-c3sc(NC(C)=O)nc3C)cs2)cc1	ELG1 repair inh 23µM
COc1ccc(COc2ccsc2C(=O)Nc2ccc(Cl)cc2)cc1	Nrf2 ARE act 8.9µM
CC(C)OC(=O)c1cc2c(ccn2-c2ccc(F)cc2)n1CC(=O)N1CCN(C(=O)c2ccco2)CC1	ELG1 repair inh 8.2µM
CCCCOc1ccc(CC(=O)N(C)O)cc1	none (no result: ELG1 repair inh, IL-2 act, Nrf2 ARE act)
CC1CCC(NC(=O)C2COc3ccccc3O2)CC1 (centres undefined)	BRCA1 expr up 10µM, ELG1 repair inh inconclusive
CCCCCn1c(=O)[nH]c2cc(C(=O)NCc3ccc4c(c3)OCO4)ccc2c1=O	none
Cc1cc(C)cc(N=Cc2[nH]c3ccc(Br)c(Cl)c3c2O)c1	IL-2 act 54, Nrf2 ARE act inconclusive
O=C(N/N=C/c1ccccn1)NC12CC3CC(CC(C3)C1)C2	BRCA1 expr up 4µM, ELG1 repair inh inconclusive
Cc1nnc(NC(=O)CSCc2cc(=O)c3ccccc3[nH]2)s1	none (no result: BRCA1 expr up, ELG1 repair inh, IL-2 act)
O=C1CN(C(=O)c2ccc(Br)o2)C(c2ccccc2)c2cc(F)ccc2N1 (centres undefined)	ELG1 repair inh 18µM
Cc1oc2ccc(O)c(CN3CCCCCC3)c2c1C(=O)Nc1cccc(Cl)c1C	none (no result: BRCA1 expr up, ELG1 repair inh, IL-2 act)
CCCN(CCC)C(=O)C1CCN(c2cc(C)nc3c(-c4ccc(OC)c(OC)c4)c(C)nn23)CC1	ELG1 repair inh 6.5µM
O=C(Nc1ccc(N=Nc2ccccc2)c(NC(=O)C2CCCO2)c1)C1CCCO1 (centres undefined)	ELG1 repair inh 9.2µM
O=C(Nc1ccc(Cl)cc1)c1ccc(OCC2CCCO2)cc1 (centres undefined)	BRCA1 expr up 4.5µM, ELG1 repair inh inconclusive
CC(=O)Oc1ccccc1/C=C/c1ccc2ccccc2[n+]1C	ELG1 repair inh inconclusive, Nrf2 ARE act 11µM
CC(=O)N1CCN(C(=O)c2ccc(-c3ccccc3Cl)o2)CC1	BRCA1 expr up 11µM, ELG1 repair inh inconclusive
COC(=O)c1sccc1NC(=O)COc1ccccc1Cl	ELG1 repair inh inconclusive, Nrf2 ARE act 13µM
COc1ccc(Cc2noc(CN3CCN(Cc4cccc(Cl)c4)CC3)n2)cc1OC	ELG1 repair inh 23µM
CCCN(CC(=O)Nc1ccccc1OC)C(=O)c1cc(-c2ccccc2)nn1-c1ccccc1	ELG1 repair inh 20.6µM
Cc1ccccc1-n1c(SCC(=O)c2cc(C)n(C)c2C)nnc1-c1ccncc1	ELG1 repair inh 11.2µM
CCc1ccccc1N1CC(c2nc3ccccc3n2CCC2CCCCC2)CC1=O (centres undefined)	none (no result: BRCA1 expr up, ELG1 repair inh, IL-2 act)
O=[N+]([O-])c1cc2cccnc2c2ncccc12	ELG1 repair inh 7.3µM
CC(/C=C/c1ccc2c(c1)OCO2)=N\NC(=O)c1cccc([N+](=O)[O-])c1	ELG1 repair inh inconclusive
Cc1cccc(NC(=O)CSc2nnc(-c3n[nH]c4ccccc34)o2)c1	BRCA1 expr up 13µM, ELG1 repair inh inconclusive
O=C(NC1CCCC1)C1C(c2ccc(C(F)(F)F)cc2)=Nc2ccccc2N1C(=O)c1cc2ccccc2[nH]1 (centres undefined)	none (no result: BRCA1 expr up, ELG1 repair inh, Nrf2 ARE act)
Cc1nnsc1C(=O)Nc1ccc(S(=O)(=O)N2CCCCC2)cc1	ELG1 repair inh 12µM
Cc1cccc(-c2nc(C#N)c(NC3CCCCC3)o2)c1	BRCA1 expr up 3.2µM, ELG1 repair inh inconclusive
CC1(C)O[C@H]2[C@@H](O1)[C@@H](C(=O)Nc1ccc(F)c(F)c1)O[C@@H]1OC(C)(C)O[C@@H]12	none (no result: BRCA1 expr up, ELG1 repair inh, IL-2 act)
CCCCC(=O)Nc1cnc(NC(=O)c2ccco2)cc1C	BRCA1 expr up 11.2µM, ELG1 repair inh inconclusive
CC(C)c1cn(CC[C@@H]2CC[C@@H](NC(=O)C3CCCCC3)[C@@H](CO)O2)nn1	none (no result: BRCA1 expr up, ELG1 repair inh, Nrf2 ARE act)
OC(c1cccnc1)c1nc(-c2cccc(F)c2)cs1 (centres undefined)	none (no result: ELG1 repair inh)

Source: PubChem
